# Compound activity: PubChem, National Center for Advancing Translational Sciences (NCATS)
# ELG1 DNA repair: ELG1-dependent DNA repair inhibition | Potency, µM (top dose mostly 46.1 µM), without a hit: top-dose activity change, negative = inhibition, actives largely listed as inhibitors | 330,000 compounds, 2.3% hits | HEK293T ELG1-luciferase reporter, luminescence, 16 h; DNA damage induced by 5-fluorouridine; also: % is scaled to controls: 0 for no effect and ±100 for the full control effect; nearly all actives have a fitted effect of over 55% in size
#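 HEK293T cells expressing luciferase-tagged ELG1 (2,000/well) received 5-Fluorouridine plus compound or DMSO for 16 hr at 37 °C. Luciferase was read by ONE-Glo luminescence after 30 min at room temperature.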
# FLuc counter: inhibits or activates purified firefly luciferase, miR-21 counter-screen; purified FLuc, Km substrates, luminescence inhibition; Potency, µM (series often up to 57.5 µM), for inactives: top-dose activity change, negative = inhibition, actives largely listed as inhibitors; 360,000 compounds, 6.9% hits; AID 588342;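 also: plate controls were vehicle for no effect and reference inhibitor for full effect; nearly all actives have a fitted effect of over 55% in size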
# Target sequence (P08659 whole entry, looked up): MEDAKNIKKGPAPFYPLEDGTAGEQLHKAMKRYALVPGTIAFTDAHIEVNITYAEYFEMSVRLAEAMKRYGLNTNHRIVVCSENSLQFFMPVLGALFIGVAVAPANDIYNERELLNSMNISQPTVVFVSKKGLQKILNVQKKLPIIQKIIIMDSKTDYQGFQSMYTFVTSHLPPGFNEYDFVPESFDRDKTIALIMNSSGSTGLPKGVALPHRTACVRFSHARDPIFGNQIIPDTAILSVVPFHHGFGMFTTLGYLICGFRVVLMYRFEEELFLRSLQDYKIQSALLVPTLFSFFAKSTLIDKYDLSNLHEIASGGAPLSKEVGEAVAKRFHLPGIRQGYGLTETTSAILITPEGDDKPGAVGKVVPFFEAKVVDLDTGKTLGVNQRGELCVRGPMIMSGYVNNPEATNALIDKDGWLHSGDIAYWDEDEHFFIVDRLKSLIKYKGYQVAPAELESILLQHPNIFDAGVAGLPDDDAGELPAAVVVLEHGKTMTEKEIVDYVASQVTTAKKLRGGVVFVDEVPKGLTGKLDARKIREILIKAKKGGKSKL
#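 Purified P. pyralis luciferase, 10 nM final, with Km-level 10 uM D-luciferin and 10 uM ATP in 50 mM Tris acetate pH 7.5, 10 mM Mg acetate, 0.01% Tween-20, 0.05% BSA; 6-point qHTS titration about 60 µM downward; luminescence read.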
# SMN2 splice up: SMN2 splice variant enhancement; HEK293 SMN2-luciferase splicing reporter, luminescence, 30-36 h; Potency, µM (series often up to 46.1 µM), without a hit: at the top dose activity change, positive = activation, actives largely listed as activators; 210,000 compounds, 2.8% hits; AID 1458; also: % of control where 0% means no effect; nearly all actives have a fitted effect of over 55% in size
#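 qHTS luciferase splicing reporter: luminescence rises when SMN2 exon 7 is included in transfected HEK293 cells. Compound exposure lasted 30-36 h at 37C, with 4.5 mM final sodium butyrate as control, followed by a ONE-Glo read.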
# NPC1 promoter act: activates the NPC1 promoter | Potency, µM (highest dose often 9.22 µM), without a hit: top-dose activation, hits mostly activators | AID 485313 | Huh7 NPC1 promoter luciferase reporter, 24 h | 320,000 compounds, 2.4% hits; also: % of control where 0% means no effect; nearly all actives have a fitted effect of over 60% in size
#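 NPC1 promoter–luciferase Huh7 cells; 24 h compound; luminescence.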
# ELG1 genotoxic: genotoxicity induction in ELG1-luciferase HEK293T cells | HEK293T ELG1-luciferase reporter, luminescence, 16 h | Potency, µM (top dose mostly 46 µM), for the others: at the highest dose activity change, positive = activation, usual class: activators | 330,000 compounds, 1.3% hits | AID 504466; also: % of control where 0% means no effect; nearly all actives have a fitted effect of over 60% in size
#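 Luminescence read-out: rising ELG1-luciferase signal, reflecting elevated ELG1 protein under genetic stress, flags genotoxic compounds. Cells were treated for 16 hr at 37 °C before ONE-Glo detection.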
# Rab9 prom act: activators of Rab9 promoter | Huh7 Rab9 promoter-luciferase reporter, luminescence, 24 h | 320,000 compounds, 2.8% hits | Potency, µM (doses to about 9.22 µM), without a hit: at the top dose activation, negative = inhibition, usual class: activators; also: % of control where 0% means no effect; nearly all actives have a fitted effect of over 60% in size
#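 Using Huh7 cells stably transfected with Rab9 promoter–luciferase, compounds were incubated 24 h at 37 °C, 5% CO2; luciferase luminescence was read 10 min after reagent addition.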
# * hit, by the source's call; ? = inconclusive; · = no result shown; [ ] = dose if it differs, or a comment. In the library only some 9.2% were active in any assay of this set; here they are far more common. Calls follow the shape of the dose curve; as a rule, active = well fitted curve in the direction sought with a large enough effect; inconclusive = small, poorly fitted or top-dose-only effect, or another doubt; inactive = no such curve, though single readings can be large; an effect the other way counts as inactive or inconclusive. Potency is read from the fitted curve at half-maximal effect.
SMILES,ELG1 DNA repair,FLuc counter,SMN2 splice up,NPC1 promoter act,ELG1 genotoxic,Rab9 prom act
Cn1cccc1C(=O)OCC(=O)Nc1ccc2c(c1)CCC2,?,?,20%,?,21µM*,?
NC(N)=NC[C@@H]1COC2(CCCCC2)O1,·,·,10%[20.6 µM],·,·,·
Cc1ccc(C(=O)N/C(=C\c2ccco2)C(=O)NCCN2CCOCC2)cc1C,-4%,-1%,·,0%,13%,-8%
Cc1ccc(C)c(NC(=O)c2ccc3ccccc3n2)c1,?,0.85µM*,14µM*,4µM*,?,2µM*
CCc1ccc(OCC(=O)Nc2ncn[nH]2)cc1,?,13µM*,?,?,?,4.5µM*
CCN(CC(=O)NCc1ccc(Cl)cc1)C(=O)c1ccc(S(=O)(=O)NCc2ccco2)cc1,-4%,0%,·,-3%,-9%,14%
CC1Cn2c(nc3sc4c(c3c2=O)CC(C)(C)OC4)N1CCO (stereo not given),-8%,-2%,·,0%,1%,0%
CCCCc1ccc(NC(=S)N2CCCC(C)C2)cc1 (stereo not given),?,13µM*,14%,8%,11%,16%
COc1ccc(CCNC(=O)CCn2c(=O)c3cccn3c3cccnc32)cc1OC,-17%,1%,·,0%,-2%,0%
Cn1nc(C(=O)NCCc2ccc(Cl)cc2)c2c1-c1ccccc1SC2,·,1%,·,·,·,·
O=C(OC1CCCCC1)c1ccc(NC(=O)C2CCCCC2)cc1,?,?,-61%,-3%,0%,0%
O=C(O)c1ccc(N=Nc2c(O)[nH]c3ccccc23)cc1,?,0.43µM*,·,0.1µM*,?,?
CCN(CC)c1ccc(NC(=O)/C=C\c2ccccc2Cl)cc1,?,2.7µM*,?,26%,7.3µM*,27%
Cc1ccc(-c2nc3n(n2)C(c2ccccc2Cl)C=C(c2ccc(Cl)cc2)N3)cc1 (stereo not given),·,-4%,-5%,·,·,·
CN(C)C(=O)c1ccc(NC(=O)COC(=O)Cn2cc(C(F)(F)F)ccc2=O)cc1,?,4%,·,-1%,-1%,0%
Oc1cc(Nc2ccncc2)cc2cccnc12,7%,0%,·,-2%,4%,2%
O=C(CSc1nnc(Cc2cccs2)n1CCc1ccccc1)N1CCCc2ccccc21,21µM*,0%,1%,7%,-22%,-4%
CCc1ccc(NC(=S)N2CCCCCCC2)cc1,?,4.8µM*,16µM*,?,?,?
O=C(CSc1nnc2[nH]c(=O)cc(-c3ccccc3)n12)Nc1ccc(F)cc1F,·,1.9µM*,·,·,·,·
CCC(=O)N(Cc1cc2ccccc2[nH]c1=O)C(C)C,0%,0%,-34%,-4%,23µM*,16%
O=C1c2ccccc2C(=O)N1OCc1ccccc1,2%,?,-4%,4%,-3%,-5%
O=C(COc1ccc2ccc(=O)oc2c1)Nc1nccs1,?,15µM*,·,2.2µM*,?,2.8µM*
Cn1c(SCC(=O)Nc2cccc(C(=O)O)c2)nnc1-c1cc2cc(Br)ccc2o1,24%,2.7µM*,·,7%,0%,-1%
CCOC(=O)N1CCC(N2Cc3cccc(C(=O)NCc4ccc(C)cc4)c3C2=O)CC1,16µM*,-1%,-11%,-4%,-5%,-3%
COc1ccc(-c2cc3nc(-c4ccccc4)cc(N4CCC(O)CC4)n3n2)cc1,16µM*,3%,·,-3%,-11%,1%
SMILES,ELG1 DNA repair,FLuc counter,SMN2 splice up,NPC1 promoter act,ELG1 genotoxic,Rab9 prom act
CCc1cccc(C)c1NC(=O)c1cc(S(=O)(=O)N2CCCCCC2)cn1C,·,6%,·,·,·,·
CCCCOc1cccc(C2c3c(-c4cc(C)ccc4O)n[nH]c3C(=O)N2CCOC)c1 (stereo not given),·,4%,19%,·,·,·
O=C(Cn1c(=O)oc2ccccc21)Nc1ccc(Cl)cc1Cl,-2%,?,·,-5%,0%,-5%
COc1ccccc1NC(=O)Nc1ccc(C(=O)N2CCCCC2)cc1,?,3µM*,·,?,13µM*,0.89µM*
COc1ccc(N2C(S)=C(C#N)C(=O)NC23CCCCC3)cc1,15%,27µM*,·,1%,0%,1%
Nc1nncn1C(=O)c1cccs1,0%,0%,-18%,-5%,-3%,2%
COc1ccc(CNC(=O)c2cnc(N3CCCC3)nc2C)cc1,·,-6%,·,·,·,·
Cc1ccc(CN2CC(C(=O)N3CC=C(c4ccccc4)CC3)CC2=O)cc1 (stereo not given),0%,2%,·,-2%,-6%,0%
O=C(N/N=C/c1ccc2c(c1)OCO2)c1ccn(Cc2ccc(Cl)cc2)n1,14%,?,·,17%,?,-1%
CC(Sc1nc(N)cc(=O)[nH]1)C(=O)Nc1sc2c(c1C#N)CCCC2 (stereo not given),8.2µM*,?,-61%,-10%,-1%,-2%
C#CCOCCOCCOCCNc1nc(N2CCN(C(=O)[C@H](CCCN=C(N)N)n3cc(C(N)[C@@H](C)CC)nn3)CC2)nc(N2CCN(C(=O)[C@H](CCC(=O)O)n3cc([C@@H](N)CO)nn3)CC2)n1 (stereo not given in full),12%,·,·,·,-1%,·
Cc1ccc(/C=N/NC(=O)c2ccoc2C)o1,?,?,?,29%,16%,?
COc1ccccc1Nc1nc(-c2cccnc2)cs1,?,13µM*,·,?,10%,?
CN1CCSc2ccc(C(=O)Nc3cc(F)ccc3F)cc21,?,2.1µM*,·,1.3µM*,2.6µM*,0.89µM*
CCN(CC)C(=O)Cn1c(=O)n(-c2ccc(Cl)cc2)c(=O)c2c3c(sc21)CCCCC3,·,-12%,0%,·,·,·
Cc1cc(Cl)n2c(nc3ccccc32)c1C#N,21µM*,-4%,-107%,-19%,?,-10%
Cc1ccc(NC(=O)N/C=C/c2ccco2)c(C)c1,15%,?,10%,1%,4%,-1%
CN(C)c1ccc(/C=C(\NC(=O)c2ccccc2)C(=O)NCc2cccnc2)cc1,4%,11µM*,·,0%,-2%,-3%
CC(C)(C)c1ccc(OC(=O)c2ccccc2)cc1,?,2.4µM*,·,-13%,9%,-3%
O=C(/C=C/c1ccccc1[N+](=O)[O-])NNC(=O)c1ccncc1,3%,·,·,4%,0%,2%
Cc1cccc(-c2cnn(-c3cccc([N+](=O)[O-])c3)c2N)c1,-23%,?,?,18%,8%,28%
CCOC(=O)Cc1csc(NC(=O)c2ccc(Br)o2)n1,10%,?,-4%,-2%,7%,1%
CC(C)Cn1c(N)c(C(=O)COC(=O)c2cc(F)cc(F)c2)c(=O)n(C)c1=O,18µM*,-1%,-20%,-4%,-8%,-2%
